# Results filed as inconclusive are left out. Active and inactive are the calls of the source. Calls follow the shape of the dose curve; as a rule, active = well fitted cell-killing curve with a large enough effect; inconclusive = small, poorly fitted or top-dose-only effect, or effect the other way; inactive = no such curve, though single readings can be large or run the other way.
# Test: Viability qHTS for spleen associated tyrosine kinase inhibitor (SYKi) drug resistant MV4-11 cells (AID 1963824); also: nearly all actives have a fitted effect of over 35% in size
# Conditions: SYKi-resistant MV4-11 viability, CellTiter-Glo, 72 h; series mostly up to 45 µM
# Outline: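 SYK-inhibitor-resistant MV4-11 AML cells were seeded at 500 per well onto compound and cultured 72 hours (37 °C, 5% CO2). CellTiter-Glo was then added, and after 10 min at room temperature, luminescence gave viability.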
# Potency is read from the fitted curve at half-maximal effect.
SMILES,Potency,"viability, % of control"
CC(=O)NC(C)c1cnc(-c2cnc(Oc3ccc(OC(C)C)cc3)s2)s1 (stereo not given),10.3 µM (active),
CC(c1c[nH]c2ccccc12)C(O)C(=O)O (stereo not given),inactive,
C=C(C)C1Cc2cc(C(=O)OC3OC(CO)C(O)C(O)C3O)ccc2O1 (stereo not given),inactive,
CC(=O)O[C@@H]1CC2C(/C=C(\C)C(=O)[C@@]3(O)C[C@@H](C)[C@H](OC(=O)c4ccccc4)C3/C=C/1C)C2(C)C (stereo not given in full),10 µM (active),
Cc1ncsc1-c1ccc([C@H](C)NC(=O)[C@@H]2C[C@@H](O)CN2C(=O)[C@@H](NC(=O)COCCCOCCNC(=O)C[C@@H]2N=C(c3ccc(Cl)cc3)c3c(sc(C)c3C)-n3c(C)nnc32)C(C)(C)C)cc1,0.0023 µM (active),
C=C1C[C@@]23CC[C@@H]4[C@](C)(C(=O)O)CCC[C@@]4(C)C2=CC[C@H]1C3,inactive,
COc1cc2c(cc1OC)N1C(=O)C[C@]34C=CCN5CC[C@@H]2[C@@H](CC3)[C@]514,8.05 µM (active),
CC(=O)OC1C(O)CC2(C)C(CCC(C)C23Cc2c(O)cc(CO)c(C=O)c2O3)C1(C)C (stereo not given),11.2 µM (active),
CC(C)(O)c1ccc2c(c1)ncn2-c1cccc(-c2ccccc2C#N)c1,18.4 µM (active),
CCOc1ccc(Cc2nccc3cc(OCC)c(OCC)cc23)cc1OCC,0.15 µM (active),
COc1cc2c(cc1OC)[C@@H]1[C@H](O)[C@@H](OC)C=C3CCN(C2)[C@H]31,1.8 µM (active),
CCCCC(=O)N1c2ccccc2NC2=C(C(=O)CCC2)C1c1ccccc1Cl (stereo not given),8.2 µM (active),
CC#C[C@@H](CC(=O)O)c1ccc(OCc2ccc(CN3CCC4(C=Cc5ccccc54)CC3)s2)cc1,11.6 µM (active),
CC1(C)CC(=O)C2=C(C1)NC(=S)NC2c1cccc(O)c1 (stereo not given),0.58 µM (active),
Cn1c(=O)c2nc(/C=C/c3cccc(Cl)c3)n(C)c2n(C)c1=O,inactive,
CC1OC(OC2C(O)C(C(=O)O)OC(OC3CCC4(C)C(CCC5(C)C4C=CC4=C6CC(C)(C)CC(O)C6(C)CCC45C)C3(C)C)C2OC2OCC(O)C(O)C2O)C(O)C(O)C1O (stereo not given),,97.4% [at 9.25 µM] (inactive)
O=c1[nH]ccc2nc(-c3ccc(CN4CCC(c5nc(-c6ccccn6)n[nH]5)CC4)cc3)c(-c3ccccc3)cc12,9.2 µM (active),
COC(=O)C1(C)c2[nH]c3ccccc3c2CCN1C(=O)CCl (stereo not given),2.91 µM (active),
CS(=O)(=O)c1ccc([C@H](CC2CCCC2)C(=O)Nc2nccs2)cc1,13 µM (active),
CC1(C)CC[C@]2(C(=O)O[C@@H]3O[C@H](CO)[C@@H](O)[C@H](O)[C@H]3O)CC[C@]3(C)C(=CCC4[C@@]5(C)C[C@@H](O)[C@H](O)[C@@](C)(CO)C5[C@H](O)C[C@]43C)C2C1 (stereo not given in full),inactive,

SMILES,Potency,"viability, % of control"
CC(C)(C)c1ccc(CN2CCN(C(c3ccccc3)c3ccc(Cl)cc3)CC2)cc1 (stereo not given),23.1 µM (active),
CCOc1ccc2nc(SCCN3CCOCC3)[nH]c2c1,inactive,
O=C(/C=C/n1cnc(-c2cc(C(F)(F)F)cc(C(F)(F)F)c2)n1)NNc1cnccn1,1.46 µM (active),
CC(C)c1c(O)ccc2c1CC[C@H]1C(C)(C)CCC[C@]21C,16.4 µM (active),
CC1(C)C2CC[C@@]34CC(CC[C@H]3[C@]2(C)CC[C@@H]1O[C@@H]1O[C@H](CO)[C@@H](O)[C@H](O)[C@H]1O)[C@](C)(O)C4 (stereo not given in full),inactive,
COC(=O)c1ccc2c(c1)[nH]c1ncnc(NCCCN3CCCCC3)c12,9.2 µM (active),
CCn1c(=O)n([C@H]2CCCN(c3nccc(-c4cc5ccccc5o4)n3)C2)c2ccccc21,23.1 µM (active),
CC1=C(CO)C2(C)CCCC(C)(C)C2C(O)C1O (stereo not given),inactive,
CCC(=O)O[C@]1(C(=O)CCl)[C@@H](C)C[C@H]2[C@@H]3C[C@H](F)C4=CC(=O)C=C[C@]4(C)[C@@]3(F)[C@@H](O)C[C@@]21C,18.4 µM (active),
COc1cnc(-n2cnc(C)n2)c2[nH]cc(C(=O)C(=O)N3CCN(C(=O)c4ccccc4)CC3)c12,inactive,
CC(C)C(C(=O)N(C)C(C)C(N)=O)N(C)C(=O)C1CCCN1C(=O)/C=C/C=C/C(O)C(C)O (stereo not given),inactive,
CN[C@@H]1[C@H](O[C@H]2[C@H](O[C@@H]3[C@@H](O)[C@H](O)[C@@H](N=C(N)N)[C@H](O)[C@H]3N=C(N)N)O[C@@H](C)[C@]2(O)CO)O[C@@H](CO)[C@H](O)[C@H]1O,inactive,
C[C@@H]1O[C@@H](O[C@H]2[C@H](Oc3cc(O)c(C(=O)CCc4ccc(O)cc4)c(O)c3)O[C@H](CO)[C@@H](O)[C@@H]2O)[C@H](O)[C@H](O)[C@H]1O,inactive,
O=S(=O)(NCC1CC1)c1ccc(Nc2nccc(N3CCCc4cc(O)ccc43)n2)cc1,0.206 µM (active),
C[C@@H]1O[C@@H](O[C@H]2[C@H](O[C@H]3CO[C@@H](O[C@H]4CC[C@@]5(C)C(CC[C@]6(C)C5CC[C@]57OC[C@@]8(CC[C@](C)(CO)CC85)[C@H](O)C[C@]76C)C4(C)C)[C@H](O[C@@H]4O[C@H](CO)[C@@H](O)[C@H](O)[C@H]4O)[C@H]3O)O[C@H](CO)[C@@H](O)[C@@H]2O)[C@H](O)[C@H](O)[C@H]1O (stereo not given in full),,95% [at 9.25 µM] (inactive)
CCCCCCCCn1cc(CN(CC)CC)c2cc(-c3cnc(N)nc3)ccc21,2.59 µM (active),
CC(F)(F)CN1CCOc2c(nn(-c3ccccc3Cl)c2-c2ccc(Cl)cc2)C1=O,20.6 µM (active),
C=CC(C)(C)c1[nH]c2cc3c(cc2c1CC1NC(=O)C2CCCN2C1=O)C=CC(C)(C)O3 (stereo not given),inactive,
CC(=O)Nc1cccc(-c2csc(Nc3cc(C)ccn3)n2)c1,16.4 µM (active),
C[C@@H]1O[C@@H](OC(=O)Cc2ccccc2)[C@H](O)[C@H](O)[C@H]1O,inactive,
